Data on 40 compounds can be found in PubChem BioAssay (Tox21).

The structures appear in SMILES notation. “And” between values parts separate entries of the source, which are not always exact repeats. Identical values can stand only once. Inconclusive results are not listed. Entries that show only a call come without a potency. The source made the active and inactive calls. Calls follow the shape of the dose curve; as a rule, active = well fitted cell-killing curve with a large enough effect in the repeat runs; inconclusive = weak or mixed curves; inactive = flat fitted curve, though single readings scatter.
Potency is read from the fitted curve at half-maximal effect.

The nature of this test: qHTS RealTime-Glo MT Cell Viability Assay in HepG2 cells - 16 hour (AID 1224885). Also: nearly all actives have a fitted effect of over 50% in size. The conditions noted are these: RealTime-Glo luminescence; series mostly up to 76.8 µM. The text has this: U.S. Tox21 Program National Center for Advancing Translational Sciences [NCATS] NIH Chemical Genomics Center [NCGC] U.S. Environmental Protection Agency [EPA] National Institutes of Environmental Health Sciences [NIEHS] National Toxicology Program [NTP] U.S. Food and Drug Administration [FDA] Tox21 Assay Overview: Measure of cell viability is critical in the cell-base assay. Analysis of cell viability is necessary for the characterization of cell responses to cytotoxic drugs and environmental stress. A RealTime-Glo MT Cell Viability Assay to monitor cell viability in real time of continues cell culture during 40 hours of compound treatment was used to screen Tox21 10K library compounds in HepG2 cells. The RealTime-Glo MT Cell Viability Assay is a nonlytic, homogeneous, bioluminescent method to measure cell viability in real time using a simple, plate-based method. The assay involves adding NanoLuc luciferase and a cell-permeant prosubstrate to cells in culture. Viable cells reduce the proprietary prosubstrate to generate a substrate for NanoLuc luciferase. This substrate diffuses from cells into the surrounding culture medium, where it is rapidly used by the NanoLuc Enzyme to produce a luminescent signal. The signal correlates with the number of viable cells, making the assay well suited for cytotoxicity studies.
Tox21 Assay Protocol Summary: The mixture of HepG2 cell suspension and reagents were dispensed at 600cells/6 ul/well in 1536-well tissue culture treated black solid bottom plates using a Multidrop dispenser. After the assay plates were incubated at a 37 C/5% CO2 incubator for 5 hours, 23 nL of compounds dissolved in DMSO, positive and negative controls was transferred to the assay plate by a pintool work station. The plates were incubated at 37 C for 40 hours. The luminescence intensity were measured at 0h, 8h, 16h, 24h, 32h and 40h time points using ViewLux plate reader during compound treatment.
On to `CN1C[C@H](C(=O)N[C@]2(C)O[C@@]3(O)[C@@H]4CCCN4C(=O)[C@H](Cc4ccccc4)N3C2=O)C=C2c3cccc4[nH]cc(c34)C[C@H]21`, for which the Potency was 19.6 µM (active).
As for `CC(Cc1ccccc1)NCc1ccccc1Cl` (stereo not given), the entry is “inactive”.
With `COc1ccc(C(O)(c2cncnc2)C2CC2)cc1` (stereo not given), the Potency entry was “inactive”.
As for `CC(C)(C#N)C(C)(C)C#N`, the Potency result is “inactive”.
As for `CCCCC(CC)CO[N+](=O)[O-]` (stereo not given), the entry is “inactive”; as for `CCC(C)(C)O`, “inactive”; as for `CN(C1CCCCC1)C1CCCCC1`, “inactive”.
As for `C[C@H]1[C@@H]2Cc3ccc(O)cc3[C@@]1(C)CCN2C`, the entry is “inactive”.
As for `CC(Cl)C(=O)O` (stereo not given), the entry is “inactive”; as for `O=C(O)C(F)(F)C(F)(F)C(F)(F)C(F)(F)C(F)(F)F`, “inactive”; as for `Cc1ccc(N)c(C)c1`, “inactive”.
On to `c1ccc2sc(SNC3CCCCC3)nc2c1`, for which the Potency entry is “inactive”.
As for `O=C(CCl)CCl`, the entry is “inactive”; as for `CCCCCCCCCCCCCCCl`, “inactive”; as for `CCC1(CC)C(=O)NC(=O)NC1=O`, “inactive”.
As for `O=C(N[C@H]1CN2CCC1CC2)c1ccc2c(c1)OCCO2`, the entry is “inactive”; as for `CCc1cnc(C2=NC(C)(C(C)C)C(=O)N2)c(C(=O)O)c1` (stereo not given), “inactive”; as for `CC(C)C1(C)N=C(c2ncccc2C(=O)O)NC1=O` (stereo not given), “inactive”.
As to `CC(C)(C)CC(C)(C)c1ccc(O)cc1`, the Potency was 34.7 µM (active).
As for `COc1ccc(C(=O)c2c(C)n(CCN3CCOCC3)c3ccccc23)cc1`, the Potency entry was “inactive”.
Then `COC(=O)Cc1ccccc1`, with “inactive”.
For the compound `Cc1nc(N(C)C)nc(OC(=O)N(C)C)c1C`, the Potency entry is “inactive”.
As for `N#CC(C#N)=C(C#N)C#N`, the entry is “inactive”.
For the compound `CCCCCCCCn1sccc1=O`, the Potency was 43.7 µM (active) and 16.2 µM (active).
Then `COC1=CC(=O)O[C@@H](/C=C/c2ccc3c(c2)OCO3)C1`, with “inactive”.
In the case of `CCOP(=O)(O)C(N)=O`, the Potency result was “inactive”.
Turning to `O=S(=O)(c1ccccc1)c1ccccc1`, the Potency entry is “inactive”.
As for `CC(C)(C)c1ccc(CCOc2ncnc3ccccc23)cc1`, the entry is “inactive”; as for `CCC(=O)O[C@@H]1C=C2CCC3C(CCC4(C)C3CC[C@@H]4OC(=O)CC)C2CC1` (stereo not given in full), “inactive”.
As to `NC(=O)CF`, the Potency entry is “inactive”.
Then `O=C1CC[C@@]2(O)[C@H]3Cc4ccc(O)c5c4[C@@]2(CCN3CC2CC2)[C@H]1O5`, with “inactive”; and `C[C@H]1O[C@H](OC2[C@@H](O)[C@@H](O)C(O)[C@H](O)[C@H]2O)[C@@H](N)C[C@@H]1N=C(N)C(=O)O` (stereo not given in full), with “inactive”.
Then `CCCC[P+](CC)(CCCC)CCCC` (tested in a mixture with another compound), with “inactive”; and `Nc1ccc2c(c1)Cc1ccccc1-2`, with “inactive”; and `COP(=O)(OC)OC(Br)C(Cl)(Cl)Br` (stereo not given), with “inactive”.
As for `COc1ccccc1N1CCNCC1`, the entry is “inactive”; as for `O=C(NCNC(=O)NC1C(=O)NC(=O)N1CO)NC1C(=O)NC(=O)N1CO` (stereo not given), “inactive”; as for `OCCSSCCO`, “inactive”.
On to `CC(C)(C)NCC(O)c1ccccc1Cl` (stereo not given), for which the Potency entry is “inactive”.
On to `CCOP(=S)(OCC)SCSc1cc(Cl)ccc1Cl`, for which the Potency result is “inactive”.
